The text below walks through data of the supplement of paper PMC11417369.

± gives the standard deviation of the averaged measurements. In all, about 25,000 sequences were measured (“ln(normalized median fluorescence intensity)”: median about 10, highest 2% from about 12 on). The full list was thinned out, with the highest values kept by preference.

For the assay, the system named is PfAP2-G AP2 domain (GST-tagged). Description: gcPBM binding intensity (ln(normalized median fluorescence intensity)); higher = stronger DNA binding. The method in brief:
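GST-fused DNA-binding domains of P. falciparum, expressed in E. coli, were applied at about 25 μg on average for 1 h to an Agilent 4 × 180k array of primer-extended double-stranded 36-bp intergenic genomic probes and negative controls. Binding intensity is the highest Masliner-normalised natural-log median intensity across replicate spots of either probe orientation, measured with Alexa488 anti-GST antibody and a 488 nm scan.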
Consider “TTACATTATATACATACACACCCACCCACAAAAAAA [CACACA_site8187]”, for which the “gcPBM binding intensity (ln)” value is 10.7 ± 0.47.

For “GATCATTTAAAATAAGTAATATTTTTTTTACTTTTG [TGCATGCA_negctrl_site602]”, the “gcPBM binding intensity (ln)” value worked out at 9.62 ± 0.26.

As for “AAAAAAAAAAAACATACACACATACATACAGATATA [CACACA_site4681]”, the “gcPBM binding intensity (ln)” value was determined as 9.94 ± 0.13.

Regarding “AAAATAATAATAAAAAGTACATGTGTATATAATAAA [XGTACX_site754]”, the “gcPBM binding intensity (ln)” value came out at 11.3 ± 0.82.

For “AATACATGAATATGTAGTACAGAAAAAAAAAATATA [XGTACX_site1945]”, the “gcPBM binding intensity (ln)” value amounted to 11.7 ± 0.95.

For the sequence “CTTTTTTTCTTTCCAAGTACTAAATTCATACAAATT [XGTACX_site2605]”, the “gcPBM binding intensity (ln)” value worked out at 10.8 ± 0.51.

Take TCTATTTTCTTATGAATGCACTAATTTATAAAACGT: the “gcPBM binding intensity (ln)” value is 10.1 ± 0.13.

Regarding “ATATGTATTAAGTGTACACATATAATGTATTTTGTT [CACACA_site4177]”, the “gcPBM binding intensity (ln)” value came out at 11.6 ± 0.92.

Regarding “AATACAGATAATACAACACACAAGTAATATAAACCT [CACACA_site5900]”, the “gcPBM binding intensity (ln)” value worked out at 9.975 ± 0.021.

On to “ATATATAATATATACACACACATGTATATATAAATA [CACACA_site1968]”, for which the “gcPBM binding intensity (ln)” value was 9.87 ± 0.16.

Consider “ATAAATTTTTAAACAGCACACATAAATATAATATAT [CACACA_site8691]”, for which the “gcPBM binding intensity (ln)” value turned out to be 10.06 ± 0.064.

Take “TATATATATATGTGCACACATAATAAAAAAAAAAAT [CACACA_site3831]”: the “gcPBM binding intensity (ln)” value was determined as 10.6 ± 0.69.

As for “CCAATGAGGATATATACACACATACATTAAAAAAAT [CACACA_site5090]”, the “gcPBM binding intensity (ln)” value is 10 ± 0.17.

With “TCTTTTTAATTTATATGTACTTATATTAATTATAAG [XGTACX_site7524]”, the “gcPBM binding intensity (ln)” value is 11.4 ± 0.97.

For the sequence “CCACATATACAAAACACACACACAACGTTTTAATAA [CACACA_site1978]”, the “gcPBM binding intensity (ln)” value was 10.1 ± 0.16.

Consider “AGTAAATATATTATATGTACGTATCATAAAATATAT [XGTACX_site1567]”, for which the “gcPBM binding intensity (ln)” value amounted to 11.6 ± 0.86.

On to “AATTTGAAATAAAGTAGTACAGTATATAAAAATATA [XGTACX_site128]”, for which the “gcPBM binding intensity (ln)” value stood at 11.8 ± 1.1.

For “AAAACTATAATGAATAGTACATAAAAATGGATATAT [XGTACX_site6056]”, the “gcPBM binding intensity (ln)” value turned out to be 11 ± 0.5.

Take “TATAATAATACGTATTGTACTATTAGGTTAATTCGT [XGTACX_site264]”: the “gcPBM binding intensity (ln)” value worked out at 11.1 ± 0.66.

Consider “ACTATTTTCTTCAAAACATGCACCACATAAACATAA [TGCATGCA_site200]”, for which the “gcPBM binding intensity (ln)” value was found to be 10.6 ± 0.51.

With “TATATCTCTTTATTCACACATACGTTTTAAAATAAT [CACACA_site5542]”, the “gcPBM binding intensity (ln)” value came to 10.2 ± 0.13.

On to “CTTTAACCATATATGTGTACGTATTTTATTCATATT [XGTACX_site6212]”, for which the “gcPBM binding intensity (ln)” value turned out to be 11.8 ± 1.1.

Take “AGAAATTTACAAATACGTACACACATATATATATAT [XGTACX_site3141]”: the “gcPBM binding intensity (ln)” value stood at 11.9 ± 1.4.

On to “ATAAAAAAAAAAAAAAGTACACATATAAAAGTATTG [XGTACX_site8265]”, for which the “gcPBM binding intensity (ln)” value came to 11.6 ± 0.91.

Take “ATTTCATTTTATAAGTGTACAATAAAAAAAAAAAAA [XGTACX_site8677]”: the “gcPBM binding intensity (ln)” value came to 11.3 ± 1.

Consider “AAGGTGGGAAAAAATAGTACACAACAAAAATGTATG [XGTACX_site8741]”, for which the “gcPBM binding intensity (ln)” value was 11.7 ± 1.

Regarding “TACGTTTTAAAACACACACACAAAAAAAAAAAAAAA [CACACA_site3876]”, the “gcPBM binding intensity (ln)” value stood at 9.97 ± 0.64.

Consider “TTTTCCTTTCACAATGGTACACAAATATACATGCAA [XGTACX_site7244]”, for which the “gcPBM binding intensity (ln)” value turned out to be 11.2 ± 0.8.

For “TTAAAAATGTGTGTGCGTACATAATATTTCGAAAAA [XGTACX_site8197]”, the “gcPBM binding intensity (ln)” value came out at 11.6 ± 1.

Turning to “TAATTTAAAAATATAAATGTTTCACTTATATATTTT [TGCATGCA_negctrl_site399]”, the “gcPBM binding intensity (ln)” value came out at 9.41 ± 0.27.

Turning to “TACGAATTAAAAAAGAGTACAAATAAAATATCTACA [XGTACX_site7412]”, the “gcPBM binding intensity (ln)” value was 11.3 ± 0.84.

As to “TTTTGGATGAACAGTACATGCAAAAACAAACTTGTA [TGCATGCA_site16]”, the “gcPBM binding intensity (ln)” value turned out to be 10.8 ± 0.37.

For “ATAAAACAAATGAGTACACACACATAAAAATTGAAA [CACACA_site7949]”, the “gcPBM binding intensity (ln)” value is 11.6 ± 1.2.

Take “ATAAATACATTAAAATGTACATAAAAATATTACTGG [XGTACX_site1484]”: the “gcPBM binding intensity (ln)” value was determined as 11.2 ± 0.67.

As for “TAATTATTTTTATATTGTACAATATGTAAATATATA [XGTACX_site592]”, the “gcPBM binding intensity (ln)” value worked out at 10.8 ± 0.58.

Turning to “TAAAAAAAAAAATGAACATGCAACAATTGTGATGAA [TGCATGCA_site332]”, the “gcPBM binding intensity (ln)” value came out at 9.74 ± 0.32.

In the case of “TATATATATATATGTTGTACTTTTAATTTAAATGTA [XGTACX_site4239]”, the “gcPBM binding intensity (ln)” value came to 11.6 ± 0.94.

As to “TTTTATACATAAATATGTACGTATATATAATGAATT [XGTACX_site1337]”, the “gcPBM binding intensity (ln)” value came out at 11.3 ± 0.73.

Take “AGATATATATTTTATTGTACACATTAAAGTATAAAA [XGTACX_site7194]”: the “gcPBM binding intensity (ln)” value was determined as 11.5 ± 1.1.

“AAAATATATACACAAACATGCATATAATAAATAAAT [TGCATGCA_site711]”: the “gcPBM binding intensity (ln)” value was 9.895 ± 0.064.

In the case of “TATAAATATAAATATACACACATATATTTATTTATA [CACACA_site6890]”, the “gcPBM binding intensity (ln)” value was found to be 9.645 ± 0.078.

As to “TAATAAATCAAATGCACACACACAAAAAAAAAAAAA [CACACA_site161]”, the “gcPBM binding intensity (ln)” value came to 10 ± 0.49.

As to “TAAGTTATATGTACTACACACGTACACAAAATAAGA [CACACA_site9237]”, the “gcPBM binding intensity (ln)” value stood at 11.8 ± 1.

Consider “AAACTAACTCTAACATGTACATATATATATATATAT [XGTACX_site6949]”, for which the “gcPBM binding intensity (ln)” value was 11.1 ± 0.66.

“ATGACATGTTCTAAATGTACATTTTTTAACCCTTTT [XGTACX_site1858]”: the “gcPBM binding intensity (ln)” value is 10.8 ± 0.4.

As to TGAAAATAATTATAGGTGCATAAACATACGGATCTT, the “gcPBM binding intensity (ln)” value was 10.21 ± 0.021.

In the case of “TATATATATATATTATGTACTCATTTATTATCTTTT [XGTACX_site8051]”, the “gcPBM binding intensity (ln)” value was determined as 11.4 ± 1.1.

“CAAAAAATATATTTTTGTACTTATGTTTTTATTTTG [XGTACX_site5230]”: the “gcPBM binding intensity (ln)” value stood at 11.1 ± 0.76.

Take “TATTTTGTTCTTTCCACACACAAATACATATATTGT [CACACA_site4071]”: the “gcPBM binding intensity (ln)” value came to 10.3 ± 0.24.

As for “AATAAATTATTATGTACACACATAATAGTATATATA [CACACA_site1820]”, the “gcPBM binding intensity (ln)” value came to 11.4 ± 0.85.

For “CATACACCCAGACACACACACATATATATATATATA [CACACA_site634]”, the “gcPBM binding intensity (ln)” value turned out to be 10.3 ± 0.39.

For the sequence “CATATAATATAATTATGTACATATATAATAATATAC [XGTACX_site5278]”, the “gcPBM binding intensity (ln)” value worked out at 11.2 ± 0.69.

For “AATTTCCTTTTTTAAAGTACACAAAAGTTCACTTTG [XGTACX_site4460]”, the “gcPBM binding intensity (ln)” value amounted to 11.6 ± 0.98.

Regarding “AGAAAATATACAAAACGTACTTATATATTATATCTA [XGTACX_site3104]”, the “gcPBM binding intensity (ln)” value came to 10.9 ± 0.69.

Take “TATTCCCCCAAACACACACACACACCCACATACCAC [CACACA_site2304]”: the “gcPBM binding intensity (ln)” value amounted to 11.1 ± 0.78.

As for “TGGAAATTCTCAGGAGTGCATATTTGCAGTTTACGT [GTGCAC_site9768]”, the “gcPBM binding intensity (ln)” value is 10.3 ± 0.25.

Take “AACAATTTTTAAAGGTGTACAATATGTATATAAGAA [XGTACX_site254]”: the “gcPBM binding intensity (ln)” value came out at 11.6 ± 0.93.
